# Data published in publication PMC8384837, “Expanding the binding specificity for RNA recognition by a PUF domain”.
# Tests used:
# Experiment in all cases: yeast three-hybrid, YBZ-1, SC-Leu-His + 0.5 mM 3-AT, 4 days
# Details in all cases: tags: N-Gal4 AD-HA kept; label: inside an RPR1-promoter hybrid RNA with tandem MS2 sites; ssRNA
# PUM1 PUF domain R3-VWP = PUM1 PUF domain R3-VWP (Homo sapiens, UniProt Q14671 828-1176, C935V;R936W;Q939P)
# Outline: (§1)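 The interaction score is the log change in how often each variant appears, from input to selection. Frequencies came from PCR-amplified, Illumina-sequenced repeat regions of Pumilio-1 PUF domain libraries grown in strain YBZ-1 (LexA–MS2 coat fusion, HIS3 reporter) alongside matching RNA elements. Input plates were SC-Leu and selection plates were SC-Leu-His + 0.5 mM 3-AT, each for four days, and the log2 calculation used a pseudocount of 1 where a variant was absent.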
# PUM1 PUF domain R6-RFA = biological target: T1, PUM1 PUF domain R6-RFA (Homo sapiens, UniProt Q14671 828-1176, N1043R;Y1044F;Q1047A)
# T1 sequence: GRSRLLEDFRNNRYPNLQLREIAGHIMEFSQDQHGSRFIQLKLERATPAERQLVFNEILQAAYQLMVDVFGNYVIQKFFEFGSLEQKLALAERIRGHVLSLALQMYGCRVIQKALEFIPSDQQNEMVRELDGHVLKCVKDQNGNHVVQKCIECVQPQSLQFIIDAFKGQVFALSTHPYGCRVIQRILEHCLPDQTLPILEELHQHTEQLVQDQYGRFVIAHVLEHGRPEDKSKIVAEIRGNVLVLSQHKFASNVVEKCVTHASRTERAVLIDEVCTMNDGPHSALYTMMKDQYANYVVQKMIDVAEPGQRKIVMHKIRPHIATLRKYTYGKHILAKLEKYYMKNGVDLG
# Outline: as §1
# PUM1 PUF domain R8-IFM = PUM1 PUF domain R8-IFM (Homo sapiens, UniProt Q14671 828-1176, N1122I;Y1123F;Q1126M)
# Outline: as §1
# PUM1 PUF domain R8-VWR = PUM1 PUF domain R8-VWR (Homo sapiens, UniProt Q14671 828-1176, N1122V;Y1123W;Q1126R)
# Outline: as §1
# PUM1 PUF domain R4-DWV = PUM1 PUF domain R4-DWV (Homo sapiens, UniProt Q14671 828-1176, N971D;H972W;Q975V)
# Outline: as §1
# PUM1 PUF domain R1-KSV = PUM1 PUF domain R1-KSV (Homo sapiens, UniProt Q14671 828-1176, S863K;R864S;Q867V)
# Outline: as §1
# PUM1 PUF domain R7-KFW = PUM1 PUF domain R7-KFW (Homo sapiens, UniProt Q14671 828-1176, S1079K;N1080F;E1083W)
# Outline: as §1
# PUM1 PUF domain R3-MYH = PUM1 PUF domain R3-MYH (Homo sapiens, UniProt Q14671 828-1176, C935M;R936Y;Q939H)
# Outline: as §1
# PUM1 PUF domain R2-NRW = PUM1 PUF domain R2-NRW (Homo sapiens, UniProt Q14671 828-1176, Y900R;Q903W)
# Outline: as §1
# PUM1 PUF domain R5-FHC = PUM1 PUF domain R5-FHC (Homo sapiens, UniProt Q14671 828-1176, C1007F;R1008H;Q1011C)
# Outline: as §1
sequence,measurement,setting,value
GGCUAGAACUAGUGGAUCCCCCGGCGCCCGGCGGCUCGAGCCCGGGUAAGUGUAAUUAGUCUGCAUGCCGCCGGGCGCCAUGCCUGCAGGUCGACUCUAGAAAACAUG,binding signal,PUM1 PUF domain R3-VWP,3.12 log2 enrichment (interaction score)
GGCUAGAACUAGUGGAUCCCCCGGCGCCCGGCGGCUCGAGCCCGGGUAAGUGAAAAUAGUCUGCAUGCCGCCGGGCGCCAUGCCUGCAGGUCGACUCUAGAAAACAUG,binding signal,PUM1 PUF domain R6-RFA,1.03 log2 enrichment (interaction score)
GGCUAGAACUAGUGGAUCCCCCGGCGCCCGGCGGCUCGAGCCCGGGUAAGCGUAAAUAGUCUGCAUGCCGCCGGGCGCCAUGCCUGCAGGUCGACUCUAGAAAACAUG,binding signal,PUM1 PUF domain R8-IFM,2.25 log2 enrichment (interaction score)
same,binding signal,PUM1 PUF domain R8-VWR,4.44 log2 enrichment (interaction score)
GGCUAGAACUAGUGGAUCCCCCGGCGCCCGGCGGCUCGAGCCCGGGUAAGUGUAUAUAGUCUGCAUGCCGCCGGGCGCCAUGCCUGCAGGUCGACUCUAGAAAACAUG,binding signal,PUM1 PUF domain R4-DWV,6.48 log2 enrichment (interaction score)
GGCUAGAACUAGUGGAUCCCCCGGCGCCCGGCGGCUCGAGCCCGGGUAAGUGUAAAUGGUCUGCAUGCCGCCGGGCGCCAUGCCUGCAGGUCGACUCUAGAAAACAUG,binding signal,PUM1 PUF domain R1-KSV,1.55 log2 enrichment (interaction score)
GGCUAGAACUAGUGGAUCCCCCGGCGCCCGGCGGCUCGAGCCCGGGUAAGUCUAAAUAGUCUGCAUGCCGCCGGGCGCCAUGCCUGCAGGUCGACUCUAGAAAACAUG,binding signal,PUM1 PUF domain R7-KFW,3.75 log2 enrichment (interaction score)
GGCUAGAACUAGUGGAUCCCCCGGCGCCCGGCGGCUCGAGCCCGGGUAAGUGUAAAUUGUCUGCAUGCCGCCGGGCGCCAUGCCUGCAGGUCGACUCUAGAAAACAUG,binding signal,PUM1 PUF domain R1-KSV,2.75 log2 enrichment (interaction score)
GGCUAGAACUAGUGGAUCCCCCGGCGCCCGGCGGCUCGAGCCCGGGUAAGUGUAAAUAGUCUGCAUGCCGCCGGGCGCCAUGCCUGCAGGUCGACUCUAGAAAACAUG,binding signal,PUM1 PUF domain R3-MYH,3.93 log2 enrichment (interaction score)
same,binding signal,PUM1 PUF domain R8-VWR,4.37 log2 enrichment (interaction score)
same,binding signal,PUM1 PUF domain R3-VWP,7.08 log2 enrichment (interaction score)
same,binding signal,PUM1 PUF domain R2-NRW,6.69 log2 enrichment (interaction score)
same,binding signal,PUM1 PUF domain R6-RFA,4.04 log2 enrichment (interaction score)
GGCUAGAACUAGUGGAUCCCCCGGCGCCCGGCGGCUCGAGCCCGGGUAAGUGUUAAUAGUCUGCAUGCCGCCGGGCGCCAUGCCUGCAGGUCGACUCUAGAAAACAUG,binding signal,PUM1 PUF domain R5-FHC,4.26 log2 enrichment (interaction score)
GGCUAGAACUAGUGGAUCCCCCGGCGCCCGGCGGCUCGAGCCCGGGUAAGUGUGAAUAGUCUGCAUGCCGCCGGGCGCCAUGCCUGCAGGUCGACUCUAGAAAACAUG,binding signal,PUM1 PUF domain R5-FHC,3.55 log2 enrichment (interaction score)
